ChEMBL document CHEMBL3988442, “University of Dundee, Small-Polar-MMV Screening Library” (2021)
The campaign covered roughly 48,000 compounds. About 13,000 (27%) showed an effect of 50% or more. Some of the results follow.

tested on: Wolbachia pipientis; experiment: Anti-Wolbachia Cell-Based Screen; assay type: functional; parameters: scale not given: in the data most compounds retested in dose-response had high values; conditions: 5 µM

Point of comparison: `COc1ccc(CN2C[C@H]3CCC[C@@H](CN(C)C)[C@H]3C2)cn1.O=C(O)C(F)(F)F.O=C(O)C(F)(F)F`, “Percent Effect” value 10.6%. Against it:
- COc1ccc(CN2C[C@H]3CN(c4cncnc4)C(=O)[C@H]3C2)cc1.O=C(O)C(F)(F)F — lower, -6.592%
- CCc1cc(N2CCC(NC3CN4CCC3CC4)CC2)nc(N(C)C)n1 (stereo unspecified) — lower, 2.929%
- CCCn1cc(C(=O)NCC(=O)NC2CC2)c(C)n1 — lower, 8.869%
- COc1ncccc1CN1C[C@H]2CCN(C(C)C)C[C@H]2C1.O=C(O)C(F)(F)F.O=C(O)C(F)(F)F — higher, 108.8%
- COc1ncccc1CN1CC[C@H]2[C@H]1CCN2CCN(C)C.O=C(O)C(F)(F)F.O=C(O)C(F)(F)F.O=C(O)C(F)(F)F.O=C(O)C(F)(F)F — lower, -2.708%
- COc1ncccc1CN1C[C@H]2CCN(c3ncccn3)C[C@H]2C1.O=C(O)C(F)(F)F — higher, 102%
- CCN1CCCC12CCN(Cc1cccnc1OC)CC2.O=C(O)C(F)(F)F.O=C(O)C(F)(F)F — lower, 9.255%
- CN1CC2(CCNCC2)CC1C(=O)NCCCNc1cccnc1 (stereo unspecified) — lower, 9.44%
- O=C(O)C(F)(F)F.O=C(O)C(F)(F)F.c1cnc(N2CCCC3(CCN(CC4CC4)C3)C2)nc1 (stereo unspecified) — lower, -2.531%
- CCN1C[C@H]2N(c3ncccn3)CCC[C@@]2(C(=O)NCC2CC2)C1 — higher, 121.2%
- CNC(=O)[C@@]12CCCN(c3ncccn3)[C@@H]1CN(C)C2.O=C(O)C(F)(F)F — lower, -0.06284%
- CN1[C@@H](C(=O)NCC2CC2)C[C@@H]2CN(c3ncccn3)C[C@@H]21 — lower, -3.694%
- CC(=O)N1C[C@H]2CCCC(N3CCN(c4ncccn4)CC3)[C@H]2C1.O=C(O)C(F)(F)F.O=C(O)C(F)(F)F (stereo partly specified) — lower, -9.605%
- CN1C[C@H]2N(c3ncccn3)CCC[C@@]2(C(=O)NCC2CC2)C1.O=C(O)C(F)(F)F — higher, 104.5%
- CN(CC1Cc2ccccc2CN1C)C(=O)Cc1cccs1 (stereo unspecified) — lower, 4.108%
- O=C(O)C(F)(F)F.c1cnc(NC[C@@H]2CCC[C@@H]3CN(Cc4cc[nH]n4)C[C@@H]32)nc1 — lower, -8.539%
- Cn1cc(CN2C[C@H]3CCC[C@@H](CNc4ncccn4)[C@H]3C2)cn1.O=C(O)C(F)(F)F — higher, 111.9%
- COc1ccc(CN2C[C@H]3CCC[C@@H](CN(C)C4CC4)[C@H]3C2)cn1.O=C(O)C(F)(F)F.O=C(O)C(F)(F)F — higher, 14.86%
- COCCN1C[C@H]2CCC[C@@H](CNc3ncccn3)[C@H]2C1.O=C(O)C(F)(F)F.O=C(O)C(F)(F)F — lower, 1.407%
- O=C(O)C(F)(F)F.c1cnc(NC[C@@H]2CCC[C@@H]3CN(Cc4csnn4)C[C@@H]32)nc1 — higher, 17.75%
- Cn1ccnc1NC[C@@H]1CCC[C@@H]2CN(Cc3cccnc3)C[C@@H]21.O=C(O)C(F)(F)F — higher, 109.4%
- O=C(O)C(F)(F)F.c1ccc(NC[C@@H]2CCC[C@@H]3CN(Cc4cc[nH]n4)C[C@@H]32)nc1 — lower, -6.028%
- CN(C[C@@H]1CCC[C@@H]2CN(Cc3cccnc3)C[C@@H]21)C1CC1.O=C(O)C(F)(F)F.O=C(O)C(F)(F)F — lower, 2.908%
- Cn1cc(CN2C[C@@H]3CCC[C@@H](OCc4cccnc4)[C@@H]3C2)cn1 — higher, 52.17%
- O=C(O)C(F)(F)F.c1cncc(CN2C[C@H]3CCC[C@@H](CNc4cnccn4)[C@H]3C2)c1 — higher, 134.5%
- O[C@@]1(CNCCCNc2cccnc2)CCCN2CCCC[C@@H]21 — lower, 3.199%
- Cc1nc(O)cc(CN2CC=C(c3cnn(C(C)(C)C)c3)CC2)n1 — lower, 6.105%
- CC(Cc1ccccc1Br)NC(=O)CCS(C)(=O)=O (stereo unspecified) — higher, 11.71%
- O=C(O)C(F)(F)F.c1ccc(NC[C@@H]2CCC[C@@H]3CN(Cc4cccnc4)C[C@@H]32)nc1 — higher, 90.18%
- O=C(O)C(F)(F)F.c1ccc(NC[C@@H]2CCC[C@@H]3CN(Cc4nccs4)C[C@@H]32)nc1 — lower, -15.69%
- O=C(O)C(F)(F)F.c1cnc(NC[C@@H]2CCC[C@@H]3CN(Cc4cccnc4)C[C@@H]32)nc1 — lower, -1.894%
- CSCCCN1CC[C@@]2(O)CCN(c3ncccn3)C[C@H]2C1 — lower, -7.567%
- Cc1cccc(-c2ncc(CNC(C)Cc3ncccc3C)cn2)c1 (stereo unspecified) — lower, -7.429%
- Cc1cc(CN2C[C@H]3CCC[C@@]3(COCc3csc(C)n3)C2)no1.O=C(O)C(F)(F)F — lower, 6.371%
- Cc1noc(C)c1CN1C(=O)[C@H]2CC[C@@H]1CN(Cc1cscn1)C2 — lower, -52.5%
- Cc1cc(NC2CC3(CCN(Cc4cscn4)C3)C2)ncn1 (stereo unspecified) — higher, 115%
- Cc1nc(CN2CCC3(C2)CN(C(=O)c2conc2C)C3)cs1 — higher, 97.08%
- c1cc(NC2CC3(CCN(Cc4cscn4)C3)C2)ncn1 (stereo unspecified) — higher, 101.6%
- c1cc(NC2CC3(CCN(Cc4cc[nH]n4)C3)C2)ncn1 (stereo unspecified) — lower, -10.13%
- Cc1nc(CN2CCCC3(CCN(c4cccnc4)C3=O)C2)cs1.O=C(O)C(F)(F)F.O=C(O)C(F)(F)F (stereo unspecified) — lower, -13.68%
- Cc1cc(NC2CC3(CCN(Cc4csc(C)n4)C3)C2)ncn1 (stereo unspecified) — higher, 114%
- NCC1(c2cccc(F)c2)CCOCC1 — lower, -10.48%
- Cc1cc(CC(=O)N2CCN(CC3CC3)[C@@H]3CS(=O)(=O)C[C@@H]32)ccc1F — lower, 7.302%
- O=S1(=O)CCC(n2cc(C3=CCN(CCc4ccccc4)CC3)cn2)C1 (stereo unspecified) — lower, -5.355%
- Cc1n[nH]c(C)c1CC(=O)N1CCN(C)C2(CCNC(=O)CC2)C1 (stereo unspecified) — lower, 2.016%
- O=C(Nc1ccccc1)[C@H]1CN2CC[C@H]1C[C@@H]2Cn1cc(CCO)nn1 — lower, -5.907%
- CC(=O)N1CCC2(CC1)c1ncc(-c3cccnc3)n1CCN2C — higher, 84.46%
- CCC1CCCCN1CCc1ccncc1 (stereo unspecified) — lower, -22.38%
- CC1CN(CCc2ccncc2)CCO1 (stereo unspecified) — higher, 124.6%
- c1ccc2c(c1)CCC21CN(CCc2ccncc2)CCO1 (stereo unspecified) — lower, -6.517%
